Compound activity from PubChem.
A selection: hits, their analogues and other compounds. The true share with any hit is near 1.1%.
SNCA viab count: cell viability loss counter-screen. actives 0.12% (n = 150,000). Potency, µM (titrated, usually from 57.1 µM), actives largely listed as cytotoxic. HEK-293-SNCA-luc viability, GF-AFC fluorescence, 24 h; note: nearly all actives have a fitted effect of over 30% in size
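HEK-293-SNCA-luc cells (1500/well) plated 24 h, then exposed 24 h to a dilution series; GF-AFC added 30 min at 37C, fluorescence 405/540 nm; normalised to medium-only and DMSO wells, Hill fit.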
IP6K1 inhibitor: inhibitors of human IP6K1; Q92551; activity change, % (series mostly up to about 58 µM); IP6K1 kinase, ADP-Glo luminescence, 2 h; hits give low values; AID 1645851; actives 0.81% (n = 140,000); in the data active = activity change below about -25%
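ADP-Glo luminescence measures ADP made by human IP6K1 during a 2 h RT reaction with ATP/IP6 (mix at 1.3 mM/130 uM); top library doses 57.5 and 19.1 uM final.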
GPT2 inhibitor: inhibitors of human GPT2 alanine aminotransferase | Q8TD30 | Recombinant GPT2, coupled pyruvate oxidase/HRP Amplex Red fluorescence | Potency, µM (top dose mostly 57.7 µM), most hits filed as inhibitors | actives 0.25% (n = 100,000) | AID 1671188; note: nearly all actives have a fitted effect of over 60% in size
Target sequence (Q8TD30 whole entry, looked up): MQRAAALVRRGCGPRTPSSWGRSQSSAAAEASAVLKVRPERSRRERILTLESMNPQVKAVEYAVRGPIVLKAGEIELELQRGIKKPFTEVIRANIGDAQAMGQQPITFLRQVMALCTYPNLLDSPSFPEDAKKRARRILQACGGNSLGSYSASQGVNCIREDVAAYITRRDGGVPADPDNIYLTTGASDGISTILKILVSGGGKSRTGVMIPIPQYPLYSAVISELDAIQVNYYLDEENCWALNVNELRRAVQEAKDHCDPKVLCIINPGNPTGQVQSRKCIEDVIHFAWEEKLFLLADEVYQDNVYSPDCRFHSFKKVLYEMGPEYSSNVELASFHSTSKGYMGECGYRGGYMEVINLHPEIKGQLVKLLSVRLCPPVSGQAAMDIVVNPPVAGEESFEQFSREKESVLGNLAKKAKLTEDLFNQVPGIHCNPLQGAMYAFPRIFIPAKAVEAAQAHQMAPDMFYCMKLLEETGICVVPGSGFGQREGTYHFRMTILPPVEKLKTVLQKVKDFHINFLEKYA
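Recombinant GPT2 (10ng/uL) with 250uM a-KG and 2mM L-alanine, 30 min at room temperature, in HEPES pH 7.5 buffer. Pyruvate detected by pyruvate oxidase/HRP/Amplex Red fluorescence after 30 min in the dark; AOA (50uM) as positive control.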
SNCA expr inh: reduces expression of the alpha-synuclein gene; HEK-293 SNCA-luciferase knock-in, luminescence, 24 h; Potency, µM (titrated, usually from 57.2 µM), actives largely listed as inhibitors; actives 0.17% (n = 140,000); AID 1671194; note: nearly all actives have a fitted effect of over 45% in size
IP6K1 inh cnf: human IP6K1 inhibition, confirmatory. shares compounds with IP6K1 inhibitor. recombinant IP6K1 kinase, ADP-Glo luminescence, 2 h. Potency, µM (titrated, usually from 49 µM), usual class: inhibitors. actives 13% (n = 1,200); note: nearly all actives have a fitted effect of over 65% in size
Of the large screens only hits and unclear results are named; the others gave an inactive call (follow-up assays come after a bar, where shown); ! = repeats disagree. Unless noted, calls come from the whole dose curve; as a rule, active = well fitted curve in the direction sought with a large enough effect; inconclusive = small, poorly fitted or top-dose-only effect, or another doubt; inactive = no such curve, though single readings can be large; an effect the other way counts as inactive or inconclusive.

Cc1ccc(-n2c(=O)c3c4c(sc3n(CC(=O)Nc3cccc(Cl)c3)c2=O)CCCCC4)cc1C	none (no result: GPT2 inhibitor)
Cc1nc(CCC(=O)N2CCCC(CCc3c(F)cccc3F)C2)n[nH]1 (stereo unspecified)	none
CN(C)C(=O)NC1(c2ccccc2)CCN(CCC[C@]2(c3ccc(Cl)c(Cl)c3)CCCN(C(=O)c3ccccc3)C2)CC1	SNCA viab count inconclusive (no result: SNCA expr inh)
CCn1cnc2c(=O)oc3ccc(S(=O)(=O)N4CCN(c5cc(C)ccc5C)CC4)cc3c21	IP6K1 inhibitor -28 (no result: GPT2 inhibitor) | IP6K1 inh cnf inactive
CC(C)NC(=O)C1CCN(c2nc3ccccc3nc2C(F)(F)F)CC1	IP6K1 inhibitor -35 (no result: GPT2 inhibitor) | IP6K1 inh cnf inactive
CCCC(=O)c1cc(O)c(O)cc1O	IP6K1 inhibitor -96, GPT2 inhibitor inconclusive | IP6K1 inh cnf inconclusive
O=c1ncn(CC2CC2)c2ccc(-c3ccoc3)nc12	IP6K1 inhibitor -32 | IP6K1 inh cnf inactive
O=C(Cc1[nH]nc2ccccc12)N[C@H](c1ccc2c(c1)CCO2)C1CC(O)C1 (stereo partly specified)	IP6K1 inhibitor -36 | IP6K1 inh cnf inactive
O=C(Nc1ccc(Cl)cc1)c1cc(-c2ccc[nH]2)n[nH]1	none | IP6K1 inh cnf inactive
COc1ccc(CN(Cc2ccco2)c2cnc(S(C)(=O)=O)nc2C(=O)Nc2ccc(C)cc2C)cc1	IP6K1 inhibitor -26 (no result: GPT2 inhibitor) | IP6K1 inh cnf inactive
CN(Cc1cnn(C)c1)C(=O)C1C2C(=O)N(Cc3ccc(F)cc3)C[C@@]23C=C[C@@H]1O3 (stereo partly specified)	IP6K1 inhibitor -42 | IP6K1 inh cnf inactive
Cc1ccc(C(=O)NC2=NC(c3ccc(C)cc3)CC(=O)N2)cc1 (stereo unspecified)	IP6K1 inhibitor -26 (no result: GPT2 inhibitor) | IP6K1 inh cnf inactive
Cc1ccc(C(C(=O)N2CCC(Cc3noc(C)n3)CC2)N(C)C)cc1 (stereo unspecified)	IP6K1 inhibitor -27 | IP6K1 inh cnf inactive
COc1ccc(-n2c(=O)c3c(n2Cc2ccccc2)CN(CCCc2ccccc2)CC3)cc1	SNCA viab count inconclusive, IP6K1 inhibitor -28 | IP6K1 inh cnf inactive
CN1CCCCCC(O)c2cc(C(=O)NCCc3c[nH]c4ccccc34)ccc21 (stereo unspecified)	none
O=C(c1ccccc1)N1CCCN(c2ccnc3ccnn23)CC1	IP6K1 inhibitor -26 | IP6K1 inh cnf inactive
Cc1ccc(C(=O)Nc2ccc3oc(-c4cccnc4)nc3c2)c(Cl)c1	IP6K1 inhibitor -30 (no result: GPT2 inhibitor) | IP6K1 inh cnf inconclusive
O=C(Nc1ccc(N2CCOCC2)c(C(=O)O)c1)c1ccc(Br)cc1	IP6K1 inhibitor -33 (no result: GPT2 inhibitor) | IP6K1 inh cnf inconclusive
COc1ccc(NC(=O)N2CCc3c(C(=O)N(C)C)cccc32)cc1	SNCA expr inh inconclusive
O=C(NC1C[C@H]2CC[C@@H](C1)N2C(=O)Cc1ccc(Cl)cc1)c1ccncc1 (stereo partly specified)	none
COc1cccc(CN2CCCC3(Cc4ccccc4CNC3=O)C2)c1 (stereo unspecified)	none
COC(=O)c1cc(NC(=O)CC2C(=O)OCCN2Cc2ccccc2)cc(C(=O)OC)c1 (stereo unspecified)	IP6K1 inhibitor -33 (no result: GPT2 inhibitor) | IP6K1 inh cnf inactive
COc1cccc(C(=O)N2CCC(CCOc3ccc(F)cc3)C2)c1 (stereo unspecified)	none
O=C1N(C2CCN(S(=O)(=O)c3ccccc3)CC2)C(c2ccncc2)C12CCCCC2 (stereo unspecified)	SNCA expr inh inconclusive
COc1cccc(NC(=O)CSc2nnc3scc(-c4ccc(Cl)cc4)n23)c1	IP6K1 inhibitor -37 (no result: GPT2 inhibitor) | IP6K1 inh cnf inactive
COc1ccc(NC(=O)c2nc(S(=O)(=O)Cc3ccc(C)cc3)ncc2Cl)cc1	SNCA viab count inconclusive, SNCA expr inh inconclusive (no result: GPT2 inhibitor)
CC(C)C(=O)Nc1cccc(C(=O)Nc2nnc(C(F)(F)F)s2)c1	IP6K1 inhibitor -29 (no result: GPT2 inhibitor) | IP6K1 inh cnf inactive
CN(C)c1ccc(NC(=O)CCn2ccn3nc4c(c3c2=O)CCCC4)cc1	GPT2 inhibitor inconclusive
O=S(=O)(c1ccccc1)N1CCc2nnc(C3CC3)n2CC1	none
CCNc1ncc(CN2CCC(N)(C(=O)O)C2)cn1 (stereo unspecified)	none
O=C1c2ccccc2-[n+]2ccc3c([nH]c4ccccc43)c21	SNCA viab count inconclusive, GPT2 inhibitor 0.27µM, SNCA expr inh 3µM (no result: IP6K1 inhibitor) | IP6K1 inh cnf inactive
CNC(=O)C1CCN(c2nc3ccccc3nc2C(F)(F)F)CC1	none (no result: GPT2 inhibitor)
